# Counter-ions that a name gives are not always drawn.
# Tested on: Haemophilus parainfluenzae
# Assay: growth AUC normalised to DMSO control (fraction of control); higher = less growth inhibition, active = hit call of the paper
# Details: 20 µM;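 active = AUC significantly below DMSO controls by Student t-fit with adjusted P under 0.01; inactive = not significantly reduced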
# Summary of the method: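 Pathogens were passaged twice under anaerobic conditions, then inoculated into pre-reduced mGAM plates at a starting OD578 of 0.01, with compound at 20 μM and 1% DMSO, and sealed with breathable membranes. For Haemophilus parainfluenzae, the medium was supplemented with hemin and NAD. OD578 was read every hour for 24 h in three biological replicates. Growth-curve AUC was calculated by the trapezoidal rule up to the exponential-to-stationary transition and normalised to DMSO controls on the same plate.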
row,Structure (SMILES),growth AUC normalised to DMSO control
1,Clc1ccc(C(Cn2ccnc2)OCc2ccsc2Cl)c(Cl)c1 (stereo not drawn) [Tioconazole],0.934 (inactive)
2,CC[C@H](C)C(=O)O[C@H]1CCC=C2C=C[C@H](C)[C@H](CC[C@@H]3C[C@@H](O)CC(=O)O3)[C@H]21 [Mevastatin],0.978 (inactive)
3,CN(C)c1nc(N(C)C)nc(N(C)C)n1 [Altretamine],1.05 (inactive)
4,O=C(c1ccc(OCCN2CCCCC2)cc1)c1c(-c2ccc(O)cc2)sc2cc(O)ccc12 [Raloxifene hydrochloride],0.974 (inactive)
5,CC(C)(O/N=C(\C(=O)N[C@@H]1C(=O)N2C(C(=O)[O-])=C(C[n+]3ccccc3)CS[C@H]12)c1csc(N)n1)C(=O)O [Ceftazidime pentahydrate],0.079 (active)
6,CC1(C)S[C@@H]2[C@H](NC(=O)[C@H](C(=O)O)c3ccsc3)C(=O)N2[C@H]1C(=O)O [Ticarcillin sodium],0.0663 (active)
7,CC1(C)[C@@H](OC(=O)CCC(=O)O)CC[C@]2(C)[C@H]3C(=O)C=C4[C@@H]5C[C@@](C)(C(=O)O)CC[C@]5(C)CC[C@@]4(C)[C@]3(C)CC[C@@H]12 [Carbenoxolone disodium salt],0.964 (inactive)
8,COc1ccc2[nH]c([S+]([O-])Cc3ncc(C)c(OC)c3C)nc2c1 (stereo not drawn) [Omeprazole],0.919 (inactive)
9,COC(=O)[C@@H]1[C@H]2C[C@H]3c4[nH]c5ccccc5c4CCN3C[C@@H]2CC[C@@H]1O [Yohimbine hydrochloride],0.971 (inactive)
10,CC(=O)N[C@@H](CC(=O)O)C(=O)N[C@@H](CCC(=O)O)C(=O)O [Spaglumic acid],1.04 (inactive)
11,CNCCC=C1c2ccccc2C=Cc2ccccc21 [Norcyclobenzaprine],0.91 (inactive)
12,C[C@]12CC[C@@H]3c4ccc(OS(=O)(=O)O)cc4CC[C@H]3[C@@H]1CCC2=O [Estropipate piperazine salt],0.985 (inactive)
13,O=C(CCCN1CCC(O)(c2ccc(Cl)cc2)CC1)c1ccc(F)cc1 [Haloperidol],0.951 (inactive)
14,CC[C@H](C)[C@H](N)C1=N[C@H](C(=O)N[C@@H](CC(C)C)C(=O)N[C@H](CCC(=O)O)C(=O)N[C@H](C(=O)N[C@H]2CCCCNC(=O)[C@H](CC(N)=O)NC(=O)[C@@H](CC(=O)O)NC(=O)[C@H](Cc3cnc[nH]3)NC(=O)[C@@H](Cc3ccccc3)NC(=O)[C@H]([C@@H](C)CC)NC(=O)[C@@H](CCCN)NC2=O)[C@@H](C)CC)CS1 [Bacitracin],0.999 (inactive)
15,CCn1cc(C(=O)O)c(=O)c2cc(F)c(N3CCNCC3)cc21 [Norfloxacin],0.0519 (active)
16,CCN(CC)CCNC(=O)c1cc(S(C)(=O)=O)ccc1OC [Tiapride hydrochloride],0.993 (inactive)
17,O=c1n(CCCN2CCN(c3cccc(Cl)c3)CC2)nc2ccccn12 [Trazodone hydrochloride],0.98 (inactive)
18,O=C(O)c1cn(C2CC2)c2cc(N3CCNCC3)c(F)cc2c1=O [Ciprofloxacin hydrochloride monohydrate],0.0495 (active)
19,CN1CCN(CCCN2c3ccccc3Sc3ccc(Cl)cc32)CC1 [Prochlorperazine dimaleate],0.913 (inactive)
20,Clc1ccccc1C(c1ccccc1)(c1ccccc1)n1ccnc1 [Clotrimazole],0.968 (inactive)
21,O=C(NCCO[N+](=O)[O-])c1cccnc1 [Nicorandil],0.987 (inactive)
22,Nc1ccn([C@H]2CC[C@@H](CO)O2)c(=O)n1 [Zalcitabine],1.06 (inactive)
23,CN(C)CCOC(c1ccccc1)c1ccccc1 [Diphenhydramine hydrochloride],0.992 (inactive)

row,Structure (SMILES),growth AUC normalised to DMSO control
1,Cn1c(=O)c2c(ncn2CC(O)CO)n(C)c1=O (stereo not drawn) [Diprophylline],0.994 (inactive)
2,COc1cccc(N(C)C(=S)Oc2ccc3c(c2)CCCC3)n1 [Liranaftate],1.01 (inactive)
3,CN(C)CC/C=C1/c2ccccc2COc2ccc(CC(=O)O)cc21 [Olopatadine hydrochloride],0.881 (inactive)
4,Cc1onc(-c2c(Cl)cccc2Cl)c1C(=O)N[C@@H]1C(=O)N2[C@@H]1SC(C)(C)[C@@H]2C(=O)O [Dicloxacillin sodium salt hydrate],0.893 (inactive)
5,O=C1c2ccccc2C(=O)C1c1ccccc1 [Phenindione],0.973 (inactive)
6,CC[C@H](C)C(=O)O[C@H]1C[C@H](O)C=C2C=C[C@H](C)[C@H](CC[C@@H](O)C[C@@H](O)CC(=O)O)[C@H]21 [Pravastatin],1.09 (inactive)
7,Cc1cccc(N(C)C(=S)Oc2ccc3ccccc3c2)c1 [Tolnaftate],1 (inactive)
8,Cc1ccccc1C(OCCN(C)C)c1ccccc1 (stereo not drawn) [Orphenadrine hydrochloride],0.954 (inactive)
9,CN1CCCC(n2nc(Cc3ccc(Cl)cc3)c3ccccc3c2=O)CC1 (stereo not drawn) [Azelastine hydrochloride],0.994 (inactive)
10,CCN(Cc1ccncc1)C(=O)C(CO)c1ccccc1 (stereo not drawn) [Tropicamide],0.816 (inactive)
11,NC1CCN(c2c(F)cc3c(=O)c(C(=O)O)cn(C4CC4)c3c2Cl)C1 (stereo not drawn) [Clinafloxacin],0.0486 (active)
12,CCOc1nc2cccc(C(=O)O)c2n1Cc1ccc(-c2ccccc2-c2nnn[nH]2)cc1 [Candesartan],1.05 (inactive)
13,CCOC(=O)C1=C(COCCN)NC(C)=C(C(=O)OC)C1c1ccccc1Cl (stereo not drawn) [Amlodipine],0.989 (inactive)
14,CC(C)(C)NCC(O)COc1cccc2c1CC(O)C(O)C2 (stereo not drawn) [Nadolol],1 (inactive)
15,Cc1ccc(N(CC2=NCCN2)c2cccc(O)c2)cc1 [Phentolamine hydrochloride],1.05 (inactive)
16,COc1nc(C)nc(Cl)c1NC1=NCCN1 [Moxonidine],1.01 (inactive)
17,CC(=O)N(CC(O)CO)c1c(I)c(C(=O)NCC(O)CO)c(I)c(C(=O)NCC(O)CO)c1I (stereo not drawn) [Iohexol],0.981 (inactive)
18,O=C(O)Cc1sc(-c2ccccc2)nc1-c1ccc(Cl)cc1 [Fentiazac],1.03 (inactive)
19,CCN(CCO)CCCC(C)Nc1ccnc2cc(Cl)ccc12 (stereo not drawn) [Hydroxychloroquine sulfate],1 (inactive)
20,C[C@H](CCC(=O)O)[C@H]1CC[C@H]2[C@@H]3CC[C@@H]4C[C@H](O)CC[C@]4(C)[C@H]3CC[C@]12C [Lithocholic acid],1.04 (inactive)
21,NC(N)=Nc1nc(CSCC/C(N)=N/S(N)(=O)=O)cs1 [Famotidine],0.975 (inactive)
22,CCCOc1cc(N)ccc1C(=O)OCCN(CC)CC [Propoxycaine hydrochloride],1.04 (inactive)
23,Cc1cc(-n2c(=O)[nH]c(=O)n(C)c2=O)ccc1Oc1ccc(SC(F)(F)F)cc1 [Toltrazuril],0.954 (inactive)

row,Structure (SMILES),growth AUC normalised to DMSO control
1,NC(=O)OCC(O)COc1ccc(Cl)cc1 (stereo not drawn) [Chlorphensin carbamate],1.01 (inactive)
2,Cc1cn[nH]c1 [Fomepizole],0.954 (inactive)
3,CC12CC3CC(C)(C1)CC(N)(C3)C2 [Memantine hydrochloride],0.986 (inactive)
4,CC(=O)OC[C@H]1O[C@@H]([S-])[C@H](OC(C)=O)[C@@H](OC(C)=O)[C@@H]1OC(C)=O.CCP(CC)CC.[Au+] [Auranofin],0.189 (active)
5,O=C(COc1ccc(Cl)cc1)N1CCN(Cc2ccc3c(c2)OCO3)CC1 [Fipexide hydrochloride],0.836 (inactive)
6,CCCN(CCC)CCc1cccc2c1CC(=O)N2 [Ropinirole hydrochloride],1 (inactive)
7,CN[C@H]1CC[C@@H](c2ccc(Cl)c(Cl)c2)c2ccccc21 [Sertraline],0.929 (inactive)
8,COc1ccc(C(=O)c2ccccc2O)c(O)c1 [Dioxybenzone],0.992 (inactive)
9,COc1ccc2[nH]c([S+]([O-])Cc3ncc(C)c(OC)c3C)nc2n1 (stereo not drawn) [Tenatoprazole],0.978 (inactive)
10,CCOC(=O)C1=C[C@]2(CC)CCCN3CCc4c(n1c1ccccc41)[C@@H]32 [Vinpocetine],0.845 (inactive)
11,CC/C(=C(\c1ccccc1)c1ccc(OCCN(C)C)cc1)c1ccccc1 [Tamoxifen citrate],0.997 (inactive)
12,C#C[C@]1(O)CC[C@H]2[C@@H]3CCC4=C(CCC(=O)C4)[C@H]3CC[C@@]21C [Norethynodrel],0.989 (inactive)
13,Nc1nc(O)c2ncn(CCC(CO)CO)c2n1 [Penciclovir],0.944 (inactive)
14,COc1cc(-c2ccc(=O)[nH]n2)ccc1OC(F)F [Zardaverine],1.02 (inactive)
15,CCOc1ccc2c(c1)C(C)=CC(C)(C)N2 [Ethoxyquin],0.94 (inactive)
16,Cc1cc(=O)oc2cc(O)ccc12 [Hymecromone],1 (inactive)
17,Nc1nc2ccc(OC(F)(F)F)cc2s1 [Riluzole hydrochloride],1.01 (inactive)
18,CCC(=O)[C@@]1(C)[C@H](C)C[C@H]2[C@@H]3CCC4=CC(=O)C=C[C@]4(C)[C@H]3[C@@H](O)C[C@@]21C [Rimexolone],0.998 (inactive)
19,Cc1cccc(Nc2ccccc2C(=O)O)c1C [Mefenamic acid],0.946 (inactive)
20,CC[N+](C)(CC)CCOC(=O)C1c2ccccc2Oc2ccccc21 [Methantheline bromide],1.04 (inactive)
21,O=C(O)c1cccnc1 [Niacin],1.07 (inactive)
22,CC(CN(C)C)CN1c2ccccc2Sc2ccccc21 (stereo not drawn) [Trimeprazine tartrate],0.94 (inactive)

# Source: the supplement of paper PMC12350171
